Test results published in PubChem BioAssay AID2676 (National Center for Advancing Translational Sciences (NCATS), 2010).
Out of some 370,000 compounds screened, about 1,100 (0.3%) were called active. Inconclusive results (about 1%) are left out. Calls come from the whole dose curve; as a rule, active = well fitted activation curve with a large enough effect; inconclusive = small, poorly fitted or top-dose-only effect; inactive = flat fitted curve, though single readings scatter. Only a selection was taken, and actives are over-represented in it overall.

Biological target: Relaxin receptor 1 (Homo sapiens) (UniProt Q9HBX9)
Sequence (Q9HBX9 whole entry, looked up): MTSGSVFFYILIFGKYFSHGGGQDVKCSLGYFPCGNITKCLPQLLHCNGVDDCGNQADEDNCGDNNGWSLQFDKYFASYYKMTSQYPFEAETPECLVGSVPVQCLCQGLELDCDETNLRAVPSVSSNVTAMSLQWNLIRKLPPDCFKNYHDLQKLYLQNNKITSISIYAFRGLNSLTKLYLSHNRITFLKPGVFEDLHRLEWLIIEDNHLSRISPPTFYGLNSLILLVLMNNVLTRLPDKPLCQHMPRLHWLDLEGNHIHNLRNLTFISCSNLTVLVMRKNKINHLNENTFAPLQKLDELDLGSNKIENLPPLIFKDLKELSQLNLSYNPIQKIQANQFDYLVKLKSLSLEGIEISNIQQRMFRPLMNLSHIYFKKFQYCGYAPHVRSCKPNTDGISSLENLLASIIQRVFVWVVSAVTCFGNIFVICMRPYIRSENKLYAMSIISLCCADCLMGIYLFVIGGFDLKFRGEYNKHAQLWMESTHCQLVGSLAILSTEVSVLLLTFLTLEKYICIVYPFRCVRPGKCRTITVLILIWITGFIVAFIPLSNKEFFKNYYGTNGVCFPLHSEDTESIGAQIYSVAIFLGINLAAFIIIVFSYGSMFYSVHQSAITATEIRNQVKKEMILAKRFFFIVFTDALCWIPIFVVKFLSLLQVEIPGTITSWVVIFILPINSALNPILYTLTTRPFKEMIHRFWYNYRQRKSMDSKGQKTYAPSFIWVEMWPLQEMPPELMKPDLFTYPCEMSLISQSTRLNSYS
Assay: qHTS Assay for Agonists of the Relaxin Receptor RXFP1; note: nearly all actives have a fitted effect of over 60% in size
Details: HEK293T-RXFP1 cAMP TR-FRET, 30 min; series mostly up to 57.5 µM
Excerpt: NIH Chemical Genomics Center [NCGC] NIH Molecular Libraries Probe Production Centers Network [MLPCN] MLPCN Grant: R03 MH085705-01A1 Assay Submitter (PI): Alexander Agoulnik NCGC Assay Overview: The relaxin hormone is involved in the variety of biological functions in normal tissues and diseases. The role of relaxin is well-established in female reproduction and parturition, mammary gland and endometrial development, maintenance of myometrial quiescence during pregnancy. Relaxin signaling through its G protein-coupled receptor (GPCR) RXFP1 results in ECM remodeling through regulation of collagen deposition, cell invasiveness, proliferation and overall tissue homeostasis. […] Recombinant human relaxin (rhRlx) is currently being tested in clinical trials as a protective agent in congestive heart failure, in treating severe preeclampsia, and as an anti-fibrotic agent in systemic sclerosis. Upon relaxin binding RXFP1 activation leads to the activation of adenylate cyclase (AC) via Gs. cAMP will activate PKA, which phosphorylates many signaling proteins. Thus, detection of cAMP increase is an easy and reliable indication of relaxin receptor activation. To screen for agonists of the relaxin receptor, a HEK293T cell line stably transfected with RXFP1 was used. RXFP1 activation was assayed by changes in cAMP levels as detected with a time-resolved fluorescence energy transfer (TR-FRET) cAMP detection kit.
NCGC Assay Protocol Summary: This is a cell-based assay for cAMP second messenger response to screen for agonists of the RXFP1 receptor. The assay was conducted in the presence of a PDE4 inhibitor (Ro 20174). The cells were lysed and the cAMP levels were measured with a TR-FRET cAMP kit. Presence of cAMP in the cell lysate disrupts binding between the cryptate-labeled anti-cAMP and d2-labeled cAMP pair, leading to a decrease in the TR-FRET signal. Data were normalized to the controls for basal activity (buffer only) and 100% activity (29 nM porcine relaxin). The EC50 values were determined from concentration-response data modeled with the standard Hill equation 1536-well assay protocol for the HEK293 RXFP1 cAMP assay: (1) Add 3 ul HEK293 RXFP1 cell culture. 2000 cells/well in DMEM/F12, 10% FBS, 1x Pen/Strep (dispensed offline with MultiDrop Combi). (2) Incubate 16-24 hr at 37C, 5% CO2. (3) Add 1 ul 400uM Ro20174 in DPBS, 0.05% BSA, 0.005% Tween 20. (3) Add 23 nl compounds in DMSO solution. Final concentration was 0.5 - 58 uM. (4) Incubate 30 min at 37C, 5% CO2. (5) Add 1 ul cAMP-d2 in lysis buffer (HTRF cAMP HiRange kit, CisBio). (6) Add 1 ul anti-cAMP antibody-cryptate in lysis buffer (HTRF cAMP HiRange kit, CisBio). (7) Incubate 30 min at room temperature. (6) Detect the assay plate in a ViewLux plate reader (PerkinElmer) with Ex=320 nm, Em1=615 nm and Em2=665 nm. Keywords: relaxin, RXFP1, RXFP2, G-protein coupled receptor, cAMP, agonist, high throughput screening, MLSMR, MLSCN, NIH Roadmap, qHTS and NCGC

Potency, inactive:
COc1cccc(OCCn2c(-c3ccc(Br)cc3)nc3ccccc3c2=O)c1
Cc1cc(C)c(/C=C/c2onc(C)c2S(=O)(=O)N2CCC(C(=O)Nc3ccc(Cl)cc3C)CC2)c(C)c1
Cc1ccc(NC(=O)CSc2nnc3[nH]c(=O)cc(C)n23)cc1Cl
COc1ccc(/C=C/c2nc(C#N)c(NCc3ccc(F)cc3)o2)cc1OC
COc1ccc(S(=O)(=O)NCc2cccn2Cc2cccc(C)c2)cc1Cl
CCOc1ccccc1C(=O)NCC(c1ccc(N(C)C)cc1)N1CCCC1 (stereo not drawn)
COc1cccc(-c2nnc3n(CCc4ccccc4)c(=O)c4ccccc4n23)c1O
CCc1ccc(CN(Cc2ccco2)C(=O)COc2ccc(Cl)c(C)c2)cc1
Cc1ccc(NC(=O)NC(C)c2c(-n3cccc3)sc(C)c2C)c(C)c1 (stereo not drawn)
CCc1cnc2c(c1SCC(=O)N1CCC(C)CC1)c(=O)n(C)c(=O)n2C
Cc1ccc(CNC(=O)CCc2c(C)nn(-c3ccc(N4CCCC4)nn3)c2C)cc1
Cc1cc(C)c(NC(=O)CN2C(=O)c3cccnc3Oc3ccc(Cl)cc32)c(C)c1
CCOC(=O)N1CCc2c(sc(NCc3cccc(F)c3)c2C(=O)Nc2ccccc2OCC)C1
O=C(c1cccc(Br)c1)N1CCN(Cc2cc(=O)n3nc(-c4ccccc4)sc3n2)CC1
Brc1ccc2c(c1)NC(c1cccnc1)=NC(c1ccccc1)=N2
COc1ccc(N2CCN(C(=O)CSCc3nc(-c4ccccc4Cl)oc3C)CC2)cc1
CCCSc1ncc(Cl)c(C(=O)Nc2sc3c(c2C(=O)NCCOC)CCCC3)n1
Cc1ccc(-n2cnc3cc(C(=O)NCCC4=CCCCC4)ccc32)cc1Cl
Cc1cccc(Nc2cc(C)nc(-n3nc(C)cc3C)n2)c1
Cc1ccc2oc(=O)c3cnn(CC(=O)NCc4ccccc4Cl)c3c2c1
O=C(COc1ccccc1Cl)Nc1ccc2nc(SCC(=O)N3CCCC3)sc2c1
Cc1ccc(-c2cnc(NCc3ccc(C(C)C)cc3)n2C)cc1
O=C(CCS(=O)(=O)c1ccc2c(c1)NC(=O)CO2)Nc1cccc(C(F)(F)F)c1
COc1ccc(-c2nc(SCC(=O)N3CCCCC3C)n[nH]2)cc1 (stereo not drawn)
Cc1cccc(CSc2nc3ccncc3n2CC(=O)N(C)C2CCCCC2)c1
O=C(CSc1nccn1Cc1ccc(F)cc1)NCc1ccccc1
CCCNC(=O)c1ccc2c(c1)ncn2-c1ccc(C)cc1C
CCOc1ccc(C(=O)/C=C/c2cn(CC(O)CN3CCCCCC3)c3ccccc23)cc1 (stereo not drawn)
